Screening results from PubChem.
Hits are enriched below; roughly 8.1% of the tested compounds scored in any of these assays.
Sfp inh: qHTS Assay for Inhibitors of Bacillus subtilis Sfp phosphopantetheinyl transferase (PPTase) | Biochemical Sfp PPTase activity, qHTS | 3.5% of 310,000 active | 4'-phosphopantetheinyl transferase ffp (Bacillus subtilis), Q9F4F7 | Potency, µM, without a hit: largest response in the series, negative = inhibition, usual class: inhibitors;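 note: the enzyme is Sfp with the accession as filed and its product quenches rhodamine fluorescence; 0% = enzyme reaction without inhibitor and -100% = no enzyme wells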
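Fluorescence-quenching assay: 15 nM Sfp-PPTase preincubated 15 min at room temperature with compound, then 5 uM rhodamine-CoA and 12.5 uM BHQ-2-labelled YbbR peptide added. Fluorescence (ex 525/em 598 nm) read at start and after 30 min; difference gives rate.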
RORg inh: qHTS for inhibitors of ROR gamma transcriptional activity; Drosophila S2 Gal4-RORgamma UAS-luciferase reporter, 20 h; Potency, µM (titrated, usually from 53.6 µM), for the others: at the highest dose activity change, negative = inhibition, most hits filed as inhibitors; 5.4% of 310,000 active; AID 2551, 2010; note: % is set by controls: 0 for no effect and ±100 for the full control effect; nearly all actives have a fitted effect of over 60% in size
Target sequence (P51450 whole entry, looked up, the tested form may be a part): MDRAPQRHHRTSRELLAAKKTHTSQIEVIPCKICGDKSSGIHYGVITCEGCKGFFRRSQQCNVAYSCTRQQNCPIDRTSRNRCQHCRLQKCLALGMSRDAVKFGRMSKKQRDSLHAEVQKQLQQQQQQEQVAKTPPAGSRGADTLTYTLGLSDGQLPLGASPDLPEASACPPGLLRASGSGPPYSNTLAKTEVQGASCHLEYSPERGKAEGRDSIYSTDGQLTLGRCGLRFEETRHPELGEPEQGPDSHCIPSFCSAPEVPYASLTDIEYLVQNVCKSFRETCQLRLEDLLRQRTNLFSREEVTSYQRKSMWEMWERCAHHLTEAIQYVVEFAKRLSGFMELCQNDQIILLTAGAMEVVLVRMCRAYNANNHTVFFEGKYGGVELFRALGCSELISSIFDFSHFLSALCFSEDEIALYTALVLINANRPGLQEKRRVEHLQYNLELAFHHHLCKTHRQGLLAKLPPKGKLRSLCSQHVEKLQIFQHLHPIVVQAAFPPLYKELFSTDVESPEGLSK
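Schneider cells (Drosophila), stable Gal4 DBD–ROR gamma + UAS-luc; 1 hr cmpd preincubation; Cu2+ induction 700 uM final; 20 hr ambient; luminescence.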
ClpP mod: qHTS Assay for Activators of ClpP; 1.9% of 340,000 active; ATP-dependent Clp protease proteolytic subunit (Bacillus subtilis (strain 168)), P80244; AID 651965, 2013; Potency, µM (titrated, usually from 57.5 µM), for inactives: at the top dose activity change, negative = active; purified B. subtilis ClpP, FRET peptide cleavage, 20 min; active = well fitted falling curve with a large enough effect; inconclusive = small, poorly fitted or top-dose-only effect; inactive = no such curve, though single readings can be large or run the other way; note: the source files actives as falling curves though it sought activators and does not explain the sign; nearly all actives have a fitted effect of over 65% in size
Target sequence (P80244 whole entry, looked up): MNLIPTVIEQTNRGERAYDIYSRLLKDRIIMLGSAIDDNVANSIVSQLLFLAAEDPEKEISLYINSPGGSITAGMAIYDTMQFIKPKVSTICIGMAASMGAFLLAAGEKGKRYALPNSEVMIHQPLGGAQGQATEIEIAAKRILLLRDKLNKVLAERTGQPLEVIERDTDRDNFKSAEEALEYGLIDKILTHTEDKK
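FRET quenching reversal measured ClpP activation: 10 microg/mL B. subtilis ClpP at pH 8 with the FRET-FV decapeptide, read at 430 nm after 320 nm excitation. The 20-min minus 0-min signal was scaled between DMSO/no-enzyme wells and ADEP (5.8 microM final).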
PINK1 expr mod: A Quantitative High throughput Screen to Identify Chemical Modulators of PINK1 Expression; PINK1 immunofluorescence, high-content cytometry, 24 h; 0.2% of 410,000 active; Potency, µM (highest dose often 76.6 µM), for the others: at the top dose activation (PINK1 increase), hits mostly activators; active = well fitted activation curve with a large enough effect; inconclusive = small, poorly fitted or top-dose-only effect; cell line not stated here; note: % of control where 0% means no effect; nearly all actives have a fitted effect of over 65% in size
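Fluorescence from anti-PINK1 antibody, together with nuclear and cell stains, was scanned on a laser-scanning cytometer. Before staining, stable-line cells were incubated 24 hours with compounds at 5 concentrations; primary antibody 12 h at 10 degrees C.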
Gal4-VP16 FLuc: VP16 counterscreen qHTS for inhibitors of ROR gamma transcriptional activity. Drosophila S2 Gal4-VP16 UAS-luciferase, luminescence, 20 h. 3.5% of 310,000 active. AID 2546, 2010. Potency, µM (titrated, usually from 53.6 µM), inactives show at the highest dose activity, negative = inhibition, actives largely listed as inhibitors;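 note: Gal4-VP16 expression switched on by copper sulfate through the metallothionein promoter; % is set by controls: 0 for no effect and ±100 for the full control effect; nearly all actives have a fitted effect of over 50% in size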
Epigenetic derep: Quantitative High-Throughput Screen for Regulators of Epigenetic Control. murine LDR cells, GFP reporter derepression, 30 h. 0.2% of 280,000 active. Potency, µM (series often up to 53.9 µM), without a hit: at the highest dose GFP activation, hits mostly activators; note: % of control where 0% means no effect; nearly all actives have a fitted effect of over 60% in size
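Reporter derepression read as number of fluorescent GFP-positive objects, 20-120 um in size, counted by laser-scanning cytometer. Mouse LDR line with an epigenetically silenced CMV-GFP locus; compound incubation 30 h, 37 C.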
Active calls of the source: *; ? = inconclusive; nt = not tested or not shown; ! = a repeat was not active; [ ] = dose if it differs, or a comment. Unless noted, calls come from the whole dose curve; as a rule, active = well fitted curve in the direction sought with a large enough effect; inconclusive = small, poorly fitted or top-dose-only effect, or another doubt; inactive = no such curve, though single readings can be large; an effect the other way counts as inactive or inconclusive. Potency is the fitted concentration of half-maximal effect.

SMILES	Sfp inh	RORg inh	ClpP mod	PINK1 expr mod	Gal4-VP16 FLuc	Epigenetic derep
Nc1c(C(=O)N2CCOCC2)sc2nc(N3CCOCC3)c3c(c12)CCCC3	10µM*	-8%	4%	-1%	-1%	0%
CCOc1ccc2nc(Cl)c(C3CC(c4ccc(C)cc4)=NN3C(=O)CCCC(=O)O)cc2c1 (stereo not drawn)	nt	nt	-5%	0%	nt	2%
CN(C(=O)c1cccc(NC(=O)c2ccccc2)c1)C1CCCCC1	9%	23%	0%	2%	-15%	nt
Cc1nc(C)c(C(=O)N/N=C/c2cn(C)c3ccccc23)s1	-3%	11µM*	1%	11%	?	0%
COc1ccccc1CNC(=O)c1cnn(-c2nccc(-c3cccs3)n2)c1C	nt	nt	nt	3%	nt	nt
COc1ccc(/C=N/NC(=S)Nc2ccccc2)cc1COc1ccc(F)cc1	?	0.35µM*	13%	0%	0.89µM*	0%
Cc1cc(C)n(-c2ccc(C(=O)C(C#N)c3nc4ccccc4n3C)cc2)n1 (stereo not drawn)	1%	3.2µM*	1%	3%[38.3 µM]	8.9µM*	3%
O=C(O)C1CC=CC2CCN(C3CC3)C(=O)C21 (stereo not drawn)	-13%	21%	nt	nt	-12%	nt
CC1CCc2c(sc(Nc3nc4c(F)cccc4s3)c2C(N)=O)C1 (stereo not drawn)	25µM*	5.6µM*	?	7%	5µM*	-1%
CN1CC=C2C(C#N)=C(N)C(C#N)(C#N)C(c3cccc(Cl)c3Cl)C2C1 (stereo not drawn)	-2%	?	?	14µM*	14%	-1%
Nc1nc2ccccc2n1C(=O)c1ccco1	-23%	11µM*	-2%	?	?	0%
CCn1c(=O)n(CC)c2cc(N3CCCCC3)c(NC(=O)Nc3cc(C)cc(C)c3)cc21	nt	nt	?	1%	nt	0%
COc1ccc(N2CCN(C(=O)CCN3C(=S)NC(C)(C)CC3C)CC2)cc1 (stereo not drawn)	25%	11µM*	nt	1%	-5%	0%
Cc1cccc(OCC(=O)Nc2ccccc2C(=O)OCc2cc(=O)n3nc(C4CC4)sc3n2)c1	nt	nt	-4%	-1%	nt	-1%
O=C(NN1C(=O)C2C3C=CC(O3)C2C1=O)c1cccc(Br)c1 (stereo not drawn)	40µM*	22%	nt	1%	5%	1%
O=C(CSc1nc(-c2ccccc2)ns1)NCC1CCCO1 (stereo not drawn)	35µM*	19%	-3%	-1%	?	nt
COc1ccc(C2/C=C\CN(CC(C)C)C(C)C(=O)N2Cc2ccc(F)cc2)cc1 (stereo not drawn)	-3%	51%	nt	nt	-13%	nt
C=C(C)C(=O)OCC1CN2C(CCC(C)C2c2ccc(Br)cc2)C(=O)O1 (stereo not drawn)	2%	2%[10 µM]	nt	nt	-8%[10 µM]	1%[10.1 µM]
O=C(c1ccncc1)N1CCN(C2CCCCC2)CC1	-4%	-17%	nt	0%	4%	5%
CCCS(=O)(=O)Nc1cccc(-c2cn3ccc(C)cc3n2)c1	nt	nt	4%	2%	nt	-2%
COc1ccc2[nH]c(=O)c(NC(N)=S)nc2c1	35µM*	-4%	-4%	0%[38.3 µM]	?	-1%
Cc1sc2nc(C(C)C)nc(SCC(=O)NCc3ccco3)c2c1C	-30%	5µM*	-1%	nt	?	-1%
COc1ccc(C2C(C(=O)Nc3cc(C)on3)c3ccccc3C(=O)N2C)cc1 (stereo not drawn)	21%	3%	-1%	-2%	-6%	-2%
O=C(NCc1nnc2n1CCN(C(=O)c1cccc(Cl)c1)CC2)C1CC1	nt	nt	nt	1%	nt	nt
CCOC(=O)c1c(-c2ccc(C)cc2)csc1NC(=O)c1cc(=O)c2cc(C)cc(C)c2o1	nt	nt	1%	4%	nt	-1%
SMILES	Sfp inh	RORg inh	ClpP mod	PINK1 expr mod	Gal4-VP16 FLuc	Epigenetic derep
CC(=O)Nc1ccc(C2=NNC(=NCC3CCCO3)SC2)cc1 (stereo not drawn)	40µM*	?	-27%	-1%	-3%	0%
COc1ccc(-c2cc(C(F)(F)F)nc(SCCC(=O)Nc3cc(C)on3)n2)cc1	9%	0%	35µM*	9%	0%	1%
CCCSc1nnc(NC(=O)CSc2sc3c(O)cc(=O)[nH]c3c2C#N)s1	?	-32%	nt	2%	-1%	nt
CC1CC(C)(C)NC(=S)N1CCC(=O)N1CCc2ccccc2C1 (stereo not drawn)	-20%	16µM*	-4%	1%	?	0%
Cc1ccc(C)c(-c2nnc(NC(=O)Cc3ccc(F)cc3)o2)c1	21%	0.63µM*	0%	5%	0.56µM*	nt
COc1ccc(OCc2cccc(C(=O)O)c2)cc1	14%	1.8µM*	16%	0%	?	-6%
N#Cc1c(-c2ccco2)cc(C2CC2)nc1SCC(=O)c1ccccc1	35µM*	19%	-10%	nt	13%	1%
Cc1cccc(NS(=O)(=O)c2ccc(Oc3ccccc3)cc2)n1	5%	-15%	22µM*	0%	2%	0%
Brc1ccc[n+](CCc2ccccc2)c1	nt	nt	-1%	1%	nt	nt
Cc1nc2c(-c3ccccc3)c(C)nn2c(C)c1CCC(=O)NCc1ccc(Cl)cc1	nt	nt	2%	0%	nt	9%
O=C1CCCC/C1=C/Nc1ccc(C(=O)O)cc1	2%	15%	-8%	6%[38.3 µM]	4%	7%
Oc1ccc(NCc2ccccc2OCc2ccccc2F)cc1	?	13µM*	4%	7%	16µM*	?
CCOC(=O)C1=C(CSc2nc3c(cc2C#N)CN(C)CC3)OC(N)=C(C#N)C1c1ccccc1 (stereo not drawn)	?	5%	-17%	2%	-2%	-2%
Cc1sc2ncn(CC(=O)Nc3cccc(C(F)(F)F)c3)c(=O)c2c1S(=O)(=O)N1CCC(C)CC1	nt	nt	-3%	0%	nt	4%
COc1ccccc1CN1CC(C(=O)N(C)Cc2ccc(C)o2)CCC1=O (stereo not drawn)	45µM*	7%	0%	-1%	2%	nt
Oc1ccc(N=Cc2cc(Br)c(N3CCOCC3)o2)cc1	40µM*	-20%	1%	-1%	?	1%
FC(F)(F)c1ccnc(NCc2ccc(Cl)cc2)n1	11%	-9%	nt	6%	-5%	nt
COC(=O)c1ccccc1NC(=O)Cn1c(=O)n(Cc2ccccc2)c(=O)c2c(C)c(C)sc21	79µM*	3%[10 µM]	1%	0%	4%	6%
O=C1C=C(O)c2cccc(O)c2C1=O	-6%	18%	3%	-1%	-1%	0%
Cc1ccc(S(=O)(=O)N2CCN(c3nc(C)c4c(c3C#N)CC(C)(C)OC4)CC2)cc1	-8%	5%	28µM*	3%	-4%	-9%
CCN(CC)S(=O)(=O)c1ccc(C(=O)NC(=S)N(CCC#N)Cc2cccnc2)cc1	-23%	3.5µM*	0%	1%	11µM*	3%
